# Test results from ChEMBL document CHEMBL3988442, “University of Dundee, Small-Polar-MMV Screening Library” (2021).
# Hit rate of the full screen: of about 48,000 compounds, about 13,000 (27%) showed an effect of 50% or more. The list shows a part of the results.
# Test system: Wolbachia pipientis
# Assay: Anti-Wolbachia Cell-Based Screen
# Type: functional
# Set-up: scale not given: in the data most compounds retested in dose-response had high values
# Conditions: 5 µM
row,SMILES,Percent Effect
1,CCOC1CCC2(CCN(C(=O)c3csnn3)CC2)c2ccccc21 (configuration not stated),117.6%
2,Cc1nc(CN2CCN(c3ccc(Cl)cn3)CC2)no1,102.8%
3,Cc1cc(CN2CCN(CCOc3cccc(C#N)c3)CC2)no1,-1.661%
4,Cc1nnc(CCNC(=O)c2coc(CN3CCOCC3)c2)s1,-3.668%
5,Cc1nc(CN(Cc2cccnc2)Cc2ccsc2)c[nH]1,-3.654%
6,Cc1nn(C)c(C)c1CNC1CCOc2ccccc21 (configuration not stated),-9.351%
7,Cc1ccc(NC2CCN(C(=O)CN(C)C3CC3)CC2)nn1,-0.8726%
8,Cc1nccnc1N1Cc2cnn(Cc3ccc(F)cc3)c2C1,9.58%
9,CC(C)N(C)S(=O)(=O)c1ccc2c(c1)CCN(C(=O)c1cscn1)C2,99.31%
10,NC(=O)c1csc(C(=O)N2CCCCC2Cn2cccn2)c1 (configuration not stated),-5.921%
11,O=C(NCc1nnc2n1C(C(=O)NC1CC1)CC2)c1ccc(Cl)cc1Cl (configuration not stated),110.4%
12,Cl.Cl.c1cnc(NCc2cncc3c2CCN(Cc2ccsc2)C3)nc1,10.62%
13,NC(=O)C(NC(=O)COCCc1ccccc1)c1ccccc1F (configuration not stated),-15.69%
14,CC(C)OC(=O)CC(NC(=O)CCn1cccn1)c1ccccc1 (configuration not stated),-19.71%
15,CCN1C(=O)CCC12CCCN(Cc1nccs1)C2.O=C(O)C(F)(F)F (configuration not stated),30.34%
16,CCCNC(=O)CN1CCC(C(=O)Nc2cnn(CC)c2)CC1,2.919%
17,Cc1[nH]ccc1C(=O)N1CCC(c2nnc(Cn3cccn3)n2C)CC1,-8.959%
18,CC(C)=CCC/C(C)=C/CC(C)(C)CNCc1ccco1,-15.73%
19,Cc1cnc(NC(=O)N2CCCCCC2)s1,-6.378%
20,Cn1ncnc1CNC1CCCc2cc(F)ccc21 (configuration not stated),-3.531%
21,O=C(c1ccncc1)N1CCCn2nnc(Cn3cccn3)c2C1,4.632%
22,Cc1cncnc1C1CCN(CC(N)=O)CC1,132.7%

row,SMILES,Percent Effect
1,CN1CCN(C(=O)CCc2ccccc2)Cc2cccnc21.O=C(O)C(F)(F)F,-4.699%
2,O=C(NCCCN1CCN(c2ncccn2)CC1)NCC1CCCO1 (configuration not stated),8.99%
3,CCOC(=O)CC1CCCCN1C(=O)c1cc(=O)[nH]c(=O)[nH]1 (configuration not stated),3.722%
4,Cc1ccc(SCCN(C)C(=O)c2cn([C@H]3CC[C@@H](N)CC3)nn2)cc1,1.127%
5,COCCN1CCc2ccccc2NCCC1=O,80.29%
6,COc1ccnc(NC(=O)c2cnccn2)c1,0.1681%
7,N#Cc1ccccc1N1CCN(C(=O)NCCN2CCOCC2)CC1,-5.749%
8,COCCN(C)C[C@@H]1CCC[C@@H]2CN(Cc3ccc(OC)nc3)C[C@@H]21.O=C(O)C(F)(F)F.O=C(O)C(F)(F)F,8.299%
9,O=C(CC1CCCO1)N1CCCN(c2cccnn2)CC1 (configuration not stated),79.43%
10,COCC1CN(C(=O)CC2Cc3ccccc3C2)Cc2c1cnn2C (configuration not stated),-1.669%
11,CC(NC(=O)CCC(=O)c1cccs1)c1nnc2n1CCCCC2 (configuration not stated),-1.581%
12,O=C(CN1CCCCCC1)NCCSc1cnn[nH]1,-5.638%
13,COc1ccc(CN2CCCCCC2c2cccs2)c(O)c1 (configuration not stated),114.4%
14,CCOCc1nnc2n1CCN(Cc1c(C)noc1C)CC2.O=C(O)C(F)(F)F,-27.85%
15,CN(CC(=O)N(C)C(c1ccc(Cl)cc1)c1cccnc1)C1CC1 (configuration not stated),97.71%
16,CN1CCCC[C@@H]2[C@H]1[C@@H](c1ccccc1)CCN2C(=O)c1ccccn1,98.54%
17,O=S(=O)(C1CC1)N1CC[C@H](OCC2CC2)[C@@H]1Cc1ccncc1,-12.77%
18,CCCc1noc(CS(=O)(=O)CC(=O)NC(C)CCC)n1 (configuration not stated),14.1%
19,O=C(Cc1ccc2c(c1)OCO2)N1CCCN(c2nccs2)CC1,-6.237%
20,Cc1ccc2cccc(C(=O)NCCOCC3CC3)c2n1,4.026%
21,Cc1nc(CSCCC(=O)NCCNC(=O)OC(C)(C)C)cs1,-7.243%
22,CS(=O)(=O)N[C@@H]1CN(Cc2ccoc2)C[C@@H]2CCCO[C@@H]21,-8.721%

row,SMILES,Percent Effect
1,CNC(=O)C1CN(c2ccnc(C)n2)CCN1Cc1ccccc1 (configuration not stated),49.78%
2,COCC(=O)N(C)Cc1nc(N(C)C)ncc1-c1ccncc1,115.9%
3,Cc1cccc(-c2noc(CN3CCOCC3C)n2)c1 (configuration not stated),119.9%
4,CC(C)N1CCC2(CC1)CC(=O)N(Cc1cc(F)cc(F)c1)C2,84.47%
5,COC(=O)[C@@H]1Cc2ncn(C)c2CN1S(=O)(=O)c1ccc(Cl)cc1,-5.674%
6,CCc1csc(CNc2nc3c(s2)c(C)nn3C)n1,-26.31%
7,Cc1ccc(NS(=O)(=O)c2cccc(C#N)c2)c(CN(C)C)c1,5.777%
8,OCCN1CCN(Cc2coc(-c3ccccc3)n2)CC1,106.5%
9,CN(C)CC1CN(CCOc2cccc(C#N)c2)CCO1 (configuration not stated),0.1863%
10,Cc1nn(CC(C)C)c(N(C)C)c1CNCCCNS(C)(=O)=O,11.35%
11,c1nc(N2CCCC(Cn3cncn3)C2)c2ccsc2n1 (configuration not stated),13.9%
12,Cn1cc(CN2CCn3cc(CNC(=O)CC4CC4)nc3C2)cn1.O=C(O)C(F)(F)F,-2.745%
13,CC(NC(=O)c1cccs1)C(=O)NS(=O)(=O)Cc1ccc(C#N)cc1 (configuration not stated),0.007489%
14,C[C@H](NC(=O)Cc1csc(-c2cccc(Cl)c2)n1)C(=O)O,100.7%
15,CC(O)CCN(C)c1nc2ccccc2c(=O)[nH]1 (configuration not stated),20.77%
16,CC(C)(C)OC(=O)NC1CCCN(Cc2cccc(O)c2)C1 (configuration not stated),-3.79%
17,COCCCN(CCOC)C(=O)Nc1ccccc1-n1cccn1,144.2%
18,CCCN(C(=O)COC)c1nc2c(s1)CCc1c-2cnn1C,1.347%
19,Cc1cc(NC(=O)CN2CCn3c(nnc3C(C)C)C2)no1,1.243%
20,Cc1cc(C)n(CC2CCCCN2Cc2cscn2)n1 (configuration not stated),2.934%
21,COCCN1CCCn2cnc(CN(C)C(C)C)c2C1.O=C(O)C(F)(F)F.O=C(O)C(F)(F)F,1.891%
22,CCc1c(C(=O)N2CCC3(CC(=O)NC3=O)C2)csc1C (configuration not stated),4.433%

row,SMILES,Percent Effect
1,CC(C)(C)C(Cn1ccnc1)NC(=O)NCc1ccco1 (configuration not stated),10.62%
2,Cc1nc(-c2ccccc2)n(CC(=O)NC2CCCC2)n1,94.43%
3,Cc1ccc(-c2nn3c(nc2=O)-c2ccccc2NC3C(=O)O)cc1C (configuration not stated),-8.788%
4,CNC(=O)[C@@H]1COC[C@H]2CN(C(=O)c3cccc(OC)c3)C[C@H]21,4.207%
5,Cc1cc(CN2CCN(C(=O)c3sccc3C3CC3)CC2)no1,143.4%
6,Cn1cccc1C(=O)N1CC[C@H]2[C@H]1CCN2CC1CC1.O=C(O)C(F)(F)F,2.648%
7,COc1ccc(-c2noc(C3=NN(C)C(=O)CC3)n2)cc1OC,-3.216%
8,Cl.O=C(C1CCC1)N1C[C@@H](c2ccsc2)[C@@H]2CN(C3CCCC3)CC[C@@H]21,127.5%
9,CCC[C@@H]1CN(S(=O)(=O)c2ccc(OC)c(OC)c2)C[C@H]1NC(C)=O,-5.851%
10,Cc1nc(CN(C)CC2CCCN2c2cccnn2)oc1C (configuration not stated),2.068%
11,Cc1cc(Cl)ccc1S(=O)(=O)NCC(C)N1CCN(C)CC1 (configuration not stated),0.8605%
12,O=C(c1cnco1)N1CCC(Cc2ccc3ncccc3c2)CC1,111%
13,Cc1cccc(Cl)c1NC(=O)Cn1cc(C(=O)O)ccc1=O,9.076%
14,Cc1ncsc1CCC(=O)NCc1csc(N(C)C)n1,8.732%
15,COCCN(Cc1ccccn1)C(=O)CC1OCCc2ccccc21 (configuration not stated),-5.998%
16,O=C(c1sccc1C1CC1)N1CCN(Cc2cscn2)CC1,132.1%
17,OC(c1cccs1)C1CCN(c2ncccn2)CC1 (configuration not stated),0.2293%
18,Cc1nncn1CCNC(=O)C1SCCc2sccc21 (configuration not stated),0.3971%
19,CC(C)c1nsc(NC2CC(=O)N(C(C)(C)C)C2)n1 (configuration not stated),1.592%
20,N#Cc1cc(F)c(NCc2ccc(F)cc2)c(F)c1,53.8%
21,NC(=O)N1CCCC1COC(=O)c1cc(F)ccc1F (configuration not stated),-4.772%
22,CNS(=O)(=O)c1ccc(CN2CCC(c3ccncc3)CC2)cc1,-2.48%

row,SMILES,Percent Effect
1,Cc1nc(NC(=O)OC(C)(C)C)sc1C(=O)O,0.0995%
2,NC(=O)CCS(=O)(=O)Cc1ccc(OCC(F)(F)F)cc1,-2.639%
3,Cl.O=C(c1ccccc1)N1CCC2(CC1)CNc1c(F)cccc12,97.7%
4,CCNC(=O)COc1cc(CC)c2c(C)nn(-c3ccc(C)cc3)c2n1,126.5%
5,Cc1cc(N2CCC(NCCOc3ccccc3)CC2)nc(C)n1,2.138%
6,O=C(NCC(O)COc1cccc(F)c1)C1(c2ccc(F)cc2)CC1 (configuration not stated),-1.107%
7,O=C(c1ccc(F)cc1)N1C[C@@H]2CN(c3ncccn3)C[C@@H]2C1,2.652%
8,O=C(O)C(F)(F)F.O=S(=O)(c1cccs1)N1CC[C@H]2[C@H]1CCN2c1ncccn1,-7.709%
9,CC(C)C(Sc1ccccc1)C(=O)N(C)Cc1nnc2n1CCC2 (configuration not stated),14.25%
10,CN(Cc1cncnc1)Cc1cn2c(n1)CN(C1CCOC1)CC2.O=C(O)C(F)(F)F.O=C(O)C(F)(F)F (configuration not stated),-14.81%
11,COc1ccc(-c2nnc(CN3CCNC(=O)C3)o2)cc1,-34.6%
12,CC(C)c1nccn1-c1cccc(C2CCN(C)CC2)n1,4.105%
13,COc1ccc(OC)c(CCC(=O)Nc2cc(C)n[nH]2)c1,-33.89%
14,CCOCCCNC(=O)C1(C)CCC(=O)N1c1ccccc1F (configuration not stated),110.1%
15,CCC(CC)C(CNC(=O)Nc1cc(C)nn1C)N1CCOCC1 (configuration not stated),-3.913%
16,c1cnn(CC2CN(Cc3nnc(C4CC4)o3)CCO2)c1 (configuration not stated),144.3%
17,CN(Cc1ccncn1)c1nccc(CCC(F)(F)F)n1,2.558%
18,Cc1ccc(C)c(CS(=O)(=O)CC(=O)NCCCOC(C)C)c1,103.7%
19,O=C(O)C(F)(F)F.O=C(O)C(F)(F)F.c1cnn(CCCO[C@@H]2CC[C@H]3[C@H]2OCCN3CC2CCOCC2)c1,107.9%
